From PubChem BioAssay (EPA / NIEHS) come the findings set out here.

A short description of assay [1]: CCTE_Shafer_MEA_acute_spike_number: CCTE's Neural Acute Assay for Total Number of Spikes, Shafer Lab (AID 2284008).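 On AC50: curve fitted for decrease in spike count so AC50 reflects inhibitors.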 In outline:
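Primary rat cortical neurons on 16-electrode MEA wells; on DIV 13 or 15, 40-min baseline then 40-min recording with compound (0.03-40 uM) at 37 C. Spikes detected at 8x rms noise; percent change versus baseline, DMSO as negative control.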

Assay [2] is described as follows: CCTE_Shafer_MEA_acute_firing_rate_mean: CCTE's Neural Acute Assay for Mean Firing Rate, Shafer Lab (AID 2284009).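 Further: analyzed for loss of signal so actives lower firing rate relative to DMSO.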 The gist of the method:
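Percent change in well-mean firing rate was derived from extracellular spikes detected at 8x rms noise (300-5000 Hz band-pass) before and after a 40-min compound exposure. Cultures were primary rat cortical neurons, tested at 0.03-40 uM.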

Assay [3] is described as follows: CCTE_Harrill_HTTr_Viability_MCF7: CCTE's 6-hour Cell Viability Assessment for the High-Throughput Transcriptomics (HTTr) Platform, in MCF-7 cells cultured in DMEM + 10% fetal bovine serum, Harrill Lab (AID 2284010). The gist of the method:
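Viability measured through PI dye exclusion by high-content imaging at 6 h post-dosing.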

A short description of assay [4]: CCTE_Harrill_HTTr_Apoptosis_MCF7: CCTE's 6-hour Apoptosis Assessment for the High-Throughput Transcriptomics (HTTr) Platform, in MCF-7 cells cultured in DMEM + 10% fetal bovine serum, Harrill Lab (AID 2284011). The gist of the method:
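MCF-7 cells in DMEM + 10% fetal bovine serum were exposed to chemicals for 6 hours over an eight-point dilution series. Caspase-3/7 activation was imaged by high content imaging with CellEvent Caspase 3/7 Green; bidirectional fitting used DMSO as baseline.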

The nature of assay [5]: CCTE_Harrill_HTTr_CellCount_MCF7: CCTE's Cell Proliferation Assessment for the High-Throughput Transcriptomics (HTTr) Platform, Harrill Lab (AID 2284012; active means hit-call score of the fitted dose curve at least 0.9, where 1 is the maximum;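 further: count of Hoechst-stained nuclei per well by high-content imaging in MCF-7 cells; cells exposed to compound for six hours; intended direction is loss of nuclei count meaning fewer cells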). In outline: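 Nuclei counting (Hoechst, high content imaging) in MCF-7 after a 6 h treatment at eight concentrations. Activity fitted bidirectionally, DMSO as negative control.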
Assay [6] can be described thus: CCTE_Shafer_MEA_acute_burst_number: CCTE's Neural Acute Assay for Single-Electrode Bursts, Shafer Lab (AID 2284013). The gist of the method:
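Spontaneous network activity of primary rat cortical neurons was recorded extracellularly on microelectrode arrays at 37 C, with 40-min periods before and during exposure to 0.03-40 uM compound on DIV 13 or 15.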

Assay [7] is described as follows: CCTE_Shafer_MEA_acute_burst_duration_mean: CCTE's Neural Acute Assay for Mean Burst Duration, Shafer Lab (AID 2284014).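 Further: hits are decreases in mean burst duration relative to DMSO controls.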 In outline: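 Read-out is the per-well percent change in mean burst duration (first to last spike within a single-electrode burst) between 40-min recordings before and after compound. Cultures were primary rat cortical neurons on MEAs, dosed at 0.03-40 uM on DIV 13 or 15.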

A short description of assay [8]: CCTE_Shafer_MEA_acute_per_burst_spike_number_mean: CCTE's Neural Acute Assay for Average Number of Spikes Per Burst, Shafer Lab (AID 2284015).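 Further: hits are decreases in mean spikes per burst versus baseline.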 In outline:
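Read-out: percent change in mean spikes per burst, each well's post-exposure 40-min recording versus its own 40-min baseline. Rat cortical cultures, DIV 13 or 15, compounds 0.03-40 uM; DMSO is negative control, loss-of-signal fitting.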

Assay [9] is described as follows: CCTE_Shafer_MEA_acute_interburst_interval_mean: CCTE's Neural Acute Assay for Mean Interburst Interval, Shafer Lab (AID 2284016).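 Further: percent change of mean interburst interval versus each well's own pre-dose baseline; curves fitted for decrease in interburst interval relative to DMSO.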 In outline:
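Rat cortical cultures, DIV 13/15; 20 min equilibration, 40 min baseline, compound 0.03-40 uM, 40 min re-recording, 37 C. Spikes detected at 8x rms noise (300-5000 Hz band-pass). Endpoint: % change in interburst interval, fitted in loss direction vs DMSO.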

The nature of assay [10]: CCTE_Shafer_MEA_acute_burst_percentage_mean: CCTE's Neural Acute Assay for Percentage of Spikes in a Burst, Shafer Lab (AID 2284017).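 On AC50: curve fitted for loss of signal so potency reflects decreased burst percentage.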 In outline: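 Rat cortical cultures, DIV 13/15, 37 C. Spikes detected at 8x rms noise (300-5000 Hz band-pass). Burst spikes/total spikes averaged across electrodes per well; % change post- vs pre-treatment (40 min each), loss-of-signal fit vs DMSO.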

The nature of assay [11]: CCTE_Shafer_MEA_acute_burst_percentage_std: CCTE's Neural Acute Assay for Standard Deviation of Burst Percentage, Shafer Lab (AID 2284018).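 Further: fitted in the negative direction so actives lower burst percentage SD.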 The gist of the method: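 Value is percent change from baseline in the across-electrode SD of spikes-in-bursts percentage, wells with >/= 10 active electrodes. Acute 40-min exposure to 0.03-40 uM on DIV 13 or 15 rat cortical cultures, recorded at 37 C after 40-min baseline.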

Assay [12] can be described thus: CCTE_Shafer_MEA_acute_per_network_burst_spike_number_mean: CCTE's Neural Acute Assay for Average Number of Spikes in a Network Burst, Shafer Lab (AID 2284019).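 On AC50: curve fitted for loss of signal so actives reduce spikes per network burst.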 In outline:
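Read-out is mean spike count per network burst, taken as percent change between a 40-min pre-exposure and a 40-min post-exposure recording per well. Rat primary cortical neurons on MEAs at 37 C, DIV 13 or 15; compounds at 0.03-40 uM.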

The nature of assay [13]: CCTE_Shafer_MEA_acute_per_network_burst_spike_number_std: CCTE's Neural Acute Assay for Standard Deviation of Number of Spikes in a Network Burst, Shafer Lab (AID 2284020).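 Further: fitted for decrease in spike-number SD versus DMSO so actives lower it.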 The gist of the method: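 Spontaneous network activity of primary rat cortical neurons is recorded extracellularly before and after a 40-min compound exposure (0.03-40 uM) at 37 C. The endpoint is the well's percent change in burst spike-number SD.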

The structures appear in SMILES notation. Where “and” joins values, the source holds several entries; their conditions need not be identical. Equal values may be shown once. Records with an inconclusive call do not appear. Some compounds were tested as several samples or in several runs, with calls that do not always agree. Calls of active or inactive are those of the source. How the source made its calls, unless noted: active means hit-call score of the fitted dose curve at least 0.9, where 1 is the maximum; inactive means score below 0.9.

Regarding `O=C1c2ccccc2C(=O)N1SC(Cl)(Cl)Cl`, the result in assay [1], in assay [2], in assay [3], in assay [4], in [5] and in assay [6] was inactive. Also, the call in [7], in assay [8], in assay [9], in assay [10], in assay [11] and in [12] was inactive. Besides, in [13], the molecule was classed as inactive.

As for `N#CN`, the outcome in [1], in assay [2], in [3], in assay [4], in assay [6] and in assay [7] was inactive. Further, the outcome in assay [8], in assay [9], in [10], in [11], in assay [12] and in [13] was inactive.

For the molecule `CNC(=O)Oc1ccccc1OC(C)C`, the outcome in assay [3] and in assay [4] was inactive.

As for `CNC(=O)Oc1cccc(N=CN(C)C)c1`, the result in assay [3], in assay [4] and in [5] was inactive.

With `O=C(O)C(F)(F)C(F)(F)C(F)(F)C(F)(F)C(F)(F)C(F)(F)C(F)(F)F`, the result in assay [3], in [4] and in assay [5] was inactive.

For `Clc1ccccc1-c1nnc(-c2ccccc2Cl)nn1`, the outcome in assay [1], in [2], in [3], in [4], in [6] and in assay [7] was inactive. Besides, the molecule was classed as inactive in assay [8], in assay [9], in [10], in assay [11], in assay [12] and in assay [13].

For the molecule `CCN(CC)C(=O)SCc1ccc(Cl)cc1`, the outcome in assay [3], in assay [4] and in assay [5] was inactive.

On to `CC(C)(C)C(O)C(Oc1ccc(Cl)cc1)n1cncn1` (configuration not stated), for which the result in assay [3] and in assay [4] was inactive.

As to `COP(=S)(OC)Oc1ccc(SC)c(C)c1`, the AC50 in assay [1] was 7.7 µM (active); in assay [2], 7.7 µM (active); in [6] it was 6.28 µM (active); in assay [10] it was 29.1 µM (active); in assay [11] it was 33.2 µM (active). The outcome in [3], in assay [4], in assay [7], in [8], in assay [9] and in assay [12] was inactive. For the same molecule, the outcome in assay [13] was inactive.

For the molecule `CN1CSC(=S)N(C)C1`, the result in assay [3], in [4] and in assay [5] was inactive.

Consider `CCc1ccc(C(=O)NN(C(=O)c2cc(C)cc(C)c2)C(C)(C)C)cc1`, for which the result in assay [3] and in assay [4] was inactive.

As for `CC(C)OC(=O)Nc1cccc(Cl)c1`, the results for the concentration at half-maximal activity (AC50) in [1], in assay [10] and in assay [13] were 10.2 µM (active), 20 µM (active) and 25.2 µM (active), respectively. Moreover, the outcome in assay [2], in [3], in [4], in assay [6], in assay [7] and in [8] was inactive. Also, the molecule was called inactive in assay [9], in assay [11] and in assay [12].

As for `O=C(Nc1ccccc1)Nc1cnns1`, the outcome in assay [3], in [4] and in assay [5] was inactive.

For `O=C(NC(=O)c1c(F)cccc1F)Nc1ccc(OC(F)(F)C(F)OC(F)(F)F)c(Cl)c1` (configuration not stated), the result in assay [3], in assay [4] and in [5] was inactive.

Take `OCCOc1ccccc1`: the outcome in assay [3] and in assay [4] was inactive.

Turning to `CNC(=O)/C=C(\C)OP(=O)(OC)OC`, the molecule was called inactive in assay [1], in assay [2], in assay [3], in assay [4], in [6] and in assay [7]. In addition, the molecule was called inactive in assay [8], in assay [9], in assay [10], in [11], in assay [12] and in [13].

Turning to `CC(C)N(C(=O)COc1nnc(C(F)(F)F)s1)c1ccc(F)cc1`, the concentration at half-maximal activity (AC50) was 5.77 µM (active) and 2.11 µM (active) in assay [1]; 5.77 µM (active) in [2]; 1.36 µM (active) in assay [8]; 31.9 µM (active) in [9]; 30.6 µM (active) and 15 µM (active) in assay [10]; 3.55 µM (active) in assay [11]. Besides, the concentration at half-maximal activity (AC50) in assay [13] is 1.32 µM (active). Also, the outcome in assay [2], in assay [3], in [4], in [6], in [7] and in assay [8] was inactive. Moreover, the molecule was called inactive in [9], in assay [11], in assay [12] and in [13].

As for `CNC(=O)CSP(=S)(OC)OC`, the molecule was called inactive in assay [1], in assay [2], in assay [3], in assay [4], in assay [5] and in assay [6]. Also, the call in assay [7], in assay [8], in assay [9], in assay [10], in [11] and in assay [12] was inactive. In [13], the outcome was inactive.

Take `CC1(C)C(C=C(Cl)Cl)C1C(=O)OC(C#N)c1ccc(F)c(Oc2ccccc2)c1` (configuration not stated): the AC50 was 407 nM (active) and 4.51 µM (active) in assay [1]; 450 nM (active) and 4.51 µM (active) in assay [2]; 0.173 µM (active) in assay [6]; 1.66 µM (active) in assay [7]; 0.574 µM (active) in assay [8]; 210 nM (active) and 1.95 µM (active) in assay [10]. Further, the AC50 was 5.28 µM (active) in assay [11]; 54.4 nM (active) and 609 nM (active) in assay [12]; 81.2 nM (active) and 622 nM (active) in assay [13]. The outcome in assay [3], in assay [4], in assay [5], in [6], in [7] and in assay [8] was inactive. The molecule was classed as inactive in assay [9] and in assay [11].

Consider `O=S(=O)(O)C(F)(F)C(F)(F)C(F)(F)C(F)(F)C(F)(F)C(F)(F)C(F)(F)C(F)(F)F`, for which the call in [1], in assay [2], in assay [3], in assay [4], in assay [5] and in assay [6] was inactive. In addition, the call in assay [7], in assay [8], in assay [9], in [10], in assay [11] and in [12] was inactive. The molecule was classed as inactive in assay [13].

Turning to `COP(=O)(OC)OC=C(Cl)Cl`, the result in assay [3] and in assay [4] was inactive.

In the case of `ClC1C(Cl)C(Cl)C(Cl)C(Cl)C1Cl` (configuration not stated), the AC50 in assay [1] was 20 µM (active); in assay [2], 20 µM (active); in [7], 20 µM (active); in assay [8], 1.62 µM (active); in assay [10], 1.53 µM (active); in [12], 1.23 µM (active). The outcome in [3], in [4], in [5], in assay [6], in assay [9] and in assay [11] was inactive. In [13], the molecule was classed as inactive.

Regarding `COc1nn(CSP(=S)(OC)OC)c(=O)s1`, the outcome in assay [3], in assay [4] and in assay [5] was inactive.
